In all, about 300,000 compounds went through this assay and about 22,000 (7.3%) were called active. Another 2% or so got no clear call; they are omitted. Only a selection was taken, and actives are over-represented in it overall. Values without a mark were called inactive. No stated cut-off is given here; in the data, active means activity score below about -60%; inconclusive means mostly about -28% to -61%; inactive means positive scores.

This assay can be described thus: Activators working through SNCA 5'UTR binding (MLPCN) (AID 1814). The following applies: alpha-synuclein 5'UTR reporter, activators screen; stronger effect = lower value; tested at 7.5 µM.
Regarding `O=C1/C(=C/c2ccc3c(c2)OCO3)CCC/C1=C\c1ccc2c(c1)OCO2`, the activity score is -83.5% (active). For the molecule `OC(COc1ccc2ccccc2c1)CN1CCOCC1` (stereo unspecified), the activity score is -72.5% (active). `CC(=O)c1ccc(Oc2cc(C)nc(-n3nc(C)cc3C)n2)cc1`: the activity score is 80.1%. With `O=c1c(-c2cccc(Cl)c2)c[nH]n1-c1ccccc1`, the activity score is -74.9% (active). Then `Cn1c(Nc2cccc(Cl)c2)nc2ccccc21`, with -63.6% (active). Then `CCc1nnc(NC(=O)c2cccs2)s1`, with -125% (active). Then `CCOC(=O)c1ccc2c(c1)nc(C)n2CC`, with -141% (active).

Turning to `Cc1cc2c(C)nc(N/N=C/c3ccccc3)nc2o1`, the activity score was -123% (active). For `CCOC(=O)C1(Cc2ccccc2C)CCCN(C(=O)c2ccc(COC)o2)C1` (stereo unspecified), the activity score was -84.1% (active). Take `COc1ccccc1NC(=O)c1ccc(C)s1`: the activity score is -227% (active). The result for `CC(C)C(=O)Nc1ccc2c(c1)oc1ccccc12` reads -225% (active); that for `COc1ccc(C2=NN(C(=O)c3ccccc3C(=O)O)C(c3ccccc3O)C2)cc1` (stereo unspecified), -171% (active).

For the molecule `Cc1cccn2c(=O)c(C=O)c(Nc3ccc(S(N)(=O)=O)cc3)nc12`, the activity score was -500% (active). The result for `COC(=O)c1ccc(-n2cnc3ccccc32)nc1` reads -117% (active); that for `Cc1nc(C)c(-c2csc(NCCc3ccccc3)n2)s1`, -84.7% (active); that for `COc1ccccc1NC(=O)C1=C(C)Nc2nc3ccccc3n2C1c1cccs1` (stereo unspecified), 106%. Take `CC(=C/c1ccccc1)/C=N/NC(=O)c1cc(C)oc1C`: the activity score is -125% (active). The result for `Cc1ccccc1NC(=O)CCOc1ccccc1` reads -74.9% (active). As for `Cc1ccc(S(=O)(=O)NC(=O)Nc2nc(-c3ccc(F)c(F)c3)cs2)cc1`, the activity score was -61.5% (active). On to `CCCn1nnc2sc3c(c2c1=O)CCC(C)C3` (stereo unspecified), for which the activity score is -131% (active). With `COc1ccc(C2NC(=O)c3ccccc3N2)cc1` (stereo unspecified), the activity score was -70.6% (active).

Regarding `Cc1ccc(C(=O)Nc2ccc(C)c(S(=O)(=O)N(C)C)c2)s1`, the activity score was -185% (active). `CC(=O)c1sc(NC(=O)c2ccc(C)cc2)nc1C`: the activity score is -112% (active).

On to `NC(=S)N/N=C/c1coc2cc(Cl)ccc2c1=O`, for which the activity score is -88.7% (active). The result for `S=C(Nc1ccc2c(c1)OCO2)N1CCCC1` reads -93.7% (active); that for `CCOC(=O)c1ccc(NC(=O)c2cccnc2)cc1`, -77.6% (active); that for `NNc1nc2c(Cl)cccc2s1`, -119% (active). Then `COc1cc(SC)ccc1C(=O)Nc1nc(C)cs1`, with 96.2%; and `CCOC(=O)c1c(C)nc(-c2ccccc2)nc1NC(=O)C(C)C`, with -83.8% (active).

Turning to `CCOC(=O)c1sc(=NC(=O)/C=C/c2cccs2)n(C)c1C`, the activity score is -201% (active). The result for `CCNC(=O)N1CCCC(C(=O)c2ccc(-c3ccccc3)cc2)C1` (stereo unspecified) reads -101% (active); that for `COc1cccc(NC(=O)C(=O)c2cn(CC(=O)N3CCOCC3)c3ccccc23)c1`, -77.7% (active); that for `O=C(CC1Nc2ccccc2NC1=O)Nc1ccccc1` (stereo unspecified), -128% (active). The result for `COc1ccccc1C1=Nc2cccc3cccc(c23)N1` reads -62.4% (active); that for `CCc1cc2c(=O)c(-c3ccon3)c(N)oc2cc1OC`, -160% (active). On to `N#C/C=C\Oc1ccc(Cl)cc1N`, for which the activity score is -166% (active). The result for `CC(C)(C)c1ccc(C(=O)NCc2ccco2)cc1` reads -180% (active); that for `COc1ccc(-c2csc3nc(-c4ccccc4F)oc(=O)c23)cc1OC`, -63.1% (active); that for `CC(=O)c1ccc(NC(=S)NC(=O)CC(C)C)cc1`, -98.8% (active). Then `CCc1c(C)sc(NC(=O)c2cccs2)c1C(N)=O`, with -151% (active); and `Cc1ccc(Nc2nc(N)nc(CSc3nnc(C)s3)n2)cc1`, with -63.8% (active).

Consider `CC(C)c1ccc(C(=O)NCCCc2ccccc2)cc1`, for which the activity score was -150% (active).

On to `CC(C)n1c(O)c(N=Nc2ccccn2)c2ccccc21`, for which the activity score was -76.9% (active). Regarding `Cc1cc2nc(-c3ccc(NC(=O)c4cccnc4)cc3)oc2cc1C`, the activity score was -164% (active). Then `Brc1ccccc1C1N=C(c2ccccc2)NO1` (stereo unspecified), with -157% (active); and `Cc1cccc(NC(=O)Nc2ccc3c(c2)OCO3)n1`, with -251% (active). As to `Cc1ccc(NC(=O)c2ccn(C(=O)Nc3ccccc3)n2)c(C)c1`, the activity score was -69.3% (active).

For the molecule `Cc1c(NC(=O)c2coc(=O)c(Br)c2)c(=O)n(-c2ccccc2)n1C`, the activity score was -75.7% (active). Take `CC(=O)Nc1ccc(-c2nc3ccccc3o2)cc1`: the activity score is -91.4% (active). As for `O=C(O)C1CCN(C(=O)OCc2ccccc2)CC1`, the activity score was -142% (active). `CC(C)(C)c1ccc(Oc2ccc(N)cc2)cc1`: the activity score is 112%.

In the case of `O=C(CSC1=NCCS1)Nc1nc(-c2ccccc2)cs1`, the activity score is -83% (active). In the case of `CC1CCCC(NC(=O)c2cccc(N3CCCC3=O)c2)C1C` (stereo unspecified), the activity score was -74.5% (active). The result for `Cc1cnc(NC(=O)c2ccc(Cl)nc2)s1` reads -97.1% (active); that for `Cc1ccc(-n2nc(C)c(/C=N/NC(=O)c3cccs3)c2Cl)cc1`, -87.3% (active). Then `Oc1ccc2ccccc2c1N=Nc1nccs1`, with 87.4%; and `Oc1c(CN2CCN(c3ccc(F)cc3)CC2)cc(Cl)c2cccnc12`, with 69.6%. Then `C1=C(CCNc2ncnc3c2cnn3-c2ccccc2)CCCC1`, with -141% (active); and `O=[N+]([O-])c1cccc(Nc2c3ccccc3nc3ccccc23)c1`, with -124% (active); and `COc1cccc(/C=N/Nc2ncc(C(F)(F)F)cc2Cl)c1O`, with 76.7%.

In the case of `O=C(CN1C(=O)COc2ccccc21)Nc1ccc(F)cc1`, the activity score is -126% (active). On to `O=C1c2ccccc2S(=O)(=O)c2cc(N3CCN(c4ccccn4)CC3)ccc21`, for which the activity score was -68.6% (active). Then `CC(C)c1ccc(NC(=S)NC2CC3C=CC2C3)cc1` (stereo unspecified), with -134% (active); and `Cc1c(Cl)c([N+](=O)[O-])nn1Cc1ccc(C(=O)N/N=C\c2cc(Cl)ccc2O)o1`, with 81.2%.

As to `COc1ccc2nc(NC(=O)c3ccc(Br)s3)sc2c1`, the activity score was -209% (active). Then `CC(C)(C)C(=O)Nc1ccc(-c2cn3cccnc3n2)cc1`, with -130% (active); and `COc1ccc(-c2cn3cccnc3n2)cc1`, with -75.4% (active); and `Cn1ccc(NC(=O)Nc2ccc(Cl)cc2)n1`, with -80.2% (active). The result for `COC(=O)c1ccc(NC(=O)Nc2ccc(C)cc2)cc1` reads -81.9% (active); that for `COc1cc(NC(=O)Nc2ccc(C)cc2)cc([N+](=O)[O-])c1`, -141% (active); that for `CN1CCN(C2Cc3ccc(Cl)cc3Sc3ccc(F)cc32)CC1` (stereo unspecified), 104%. The result for `COc1cccc(C(=O)Nc2ccc(N3CCN(C(=O)c4ccco4)CC3)cc2)c1` reads -184% (active).

In the case of `Cc1ccc(O)c(-c2cc(C(=O)NCc3ccccc3)[nH]n2)c1`, the activity score was -148% (active).

Take `CN(C(=O)c1ccccn1)c1nnc(-c2ccccn2)s1`: the activity score is -110% (active).

Regarding `Cc1ccc(NC(=O)C(=O)NCc2ccco2)c(C)c1`, the activity score was -101% (active).

Turning to `COc1ccc(/C=C/C(=O)Nc2ccc(C34CC5CC(CC(O)(C5)C3)C4)cc2)cc1OC`, the activity score is 76.5%. With `Fc1ccc(-c2csc(-c3ccc(C4SCCS4)cc3)n2)cc1F`, the activity score was -125% (active). Regarding `COc1ccc2nc(Nc3nc(-c4cc5ccccc5oc4=O)cs3)sc2c1`, the activity score was -131% (active). In the case of `CCN(CC)c1ccc(/C=N/NC(=O)c2cnccn2)c(O)c1`, the activity score was 72.3%. For the molecule `Cc1ccc(N=C2NC(=O)c3cccc([N+](=O)[O-])c32)cc1`, the activity score is -141% (active).

On to `COc1ccc(CC(=O)N/N=C(\C)c2ccccn2)cc1`, for which the activity score is 77.7%. `Cc1cc(-c2n[nH]c(=S)n2/N=C/C(Br)=C/c2ccccc2)n[nH]1`: the activity score is -235% (active).

Regarding `O=C(Nc1ccc(F)cc1)c1cc2c(s1)CCCC2`, the activity score is -165% (active). The result for `O=C(Cc1cccc2ccccc12)NNC(=O)Nc1ccc(Cl)cc1` reads -112% (active); that for `CCOC(=O)c1cn[nH]c1NC(=S)Nc1ccccc1`, -131% (active).

For the molecule `Cc1ccc2nc(Nc3ccccc3)cc(C)c2c1`, the activity score is -82.2% (active). The result for `COc1ccc(NC(=O)/C(Cl)=C(/Cl)S(=O)Cc2ccc(C)cc2)cn1` (stereo unspecified) reads 106%; that for `O=C(NC1CCCC1)c1cc(-c2ccccc2)on1`, -324% (active); that for `CN1C(=O)/C(=C\c2cc(Br)cs2)c2ccccc21`, -188% (active).

As to `CCN1/C(=C/C(=S)Nc2ccccc2)Sc2ccccc21`, the activity score is -111% (active). Consider `COc1ccc(-c2csc(-c3cccs3)n2)cc1OC`, for which the activity score was -154% (active). As for `COc1ccc(CNC(=O)c2ccc3oc(C(C)C)nc3c2)cc1`, the activity score is -118% (active).

With `CCCc1cc(=O)[nH]c(SCC(=O)c2c(N)n(CC(C)C)c(=O)n(C)c2=O)n1`, the activity score was 88.3%.

On to `Cc1ccc2cc(/C=N/Nc3ccc(C(=O)O)cc3)c(Cl)nc2c1`, for which the activity score is -167% (active). Then `CC(C)CC(=O)N/C(N)=N/c1nc2ccccc2s1`, with -93.4% (active).

On to `O=C1Nc2ccccc2C12Nc1ccccc1S2` (stereo unspecified), for which the activity score was -83.2% (active). The result for `Cc1cccc(NC(=O)c2ccc([N+](=O)[O-])o2)c1` reads -159% (active); that for `CC(C)Sc1ncnc2c1cnn2-c1ccccc1`, -82.1% (active); that for `CSCCNC(=O)c1ccc2nc(Cc3ccccc3F)oc2c1`, -130% (active). `Cc1cccc(-n2ncc3c(N4CCc5ccccc54)ncnc32)c1`: the activity score was -164% (active). The result for `Cn1cc([N+](=O)[O-])c(C(=O)Nc2ccc3c(c2)OCCO3)n1` reads -65.9% (active); that for `Cc1ccc(C(=O)NC(=S)Nc2ccccc2C)cc1`, -122% (active); that for `O=C(Cn1c(=S)nc2ccccn21)N1CCc2ccccc2C1`, -96.2% (active). The result for `Cc1nnc(NC(=O)/C=C/c2ccco2)s1` reads -101% (active). Turning to `CCc1nnc(NC(=O)/C=C/c2ccc(C)o2)s1`, the activity score is -74.1% (active). For `Brc1ccc(C2CC(c3ccccc3)=Nc3ccccc3N2)cc1` (stereo unspecified), the activity score was -141% (active).

(Values after PubChem BioAssay AID1814 (Broad Institute, 2009).)
